High-throughput results from PubChem BioAssay.
BoNT-A LC inh2: BoNT/A light chain protease inhibitors, primary screen, biochemical, flow cytometry, MLPCN library. multiplex microsphere protease substrate cleavage. inhibition, % at 10 µM. 360,000 compounds, 0.17% hits; also: plate controls were buffer without enzyme for full effect and enzyme alone for no effect
BoNT F protease: BoNT/F light chain protease inhibitors, primary screen, biochemical, flow cytometry, MLPCN library | Botulinum neurotoxin type F light chain protease (Clostridium botulinum) | Multiplex microsphere protease cleavage assay | inhibition, % at 10 µM | 360,000 compounds, 0.22% hits; in the data active = inhibition above about 35%, passing the limit was not always enough; inconclusive = no clear call, values can overlap the other calls; also: plate controls were buffer without enzyme for full effect and enzyme alone for no effect
Anthrax LF inh2: Bacillus anthracis LF protease inhibitors, primary screen, biochemical, multiplex microsphere, MLPCN library. Lethal factor (Bacillus anthracis), P15917. multiplex microsphere protease cleavage assay. inhibition, % at 10 µM. 360,000 compounds, 0.12% hits. AID 588501, 2011; also: plate controls were buffer without enzyme for full effect and enzyme alone for no effect
Target sequence (P15917 whole entry, looked up): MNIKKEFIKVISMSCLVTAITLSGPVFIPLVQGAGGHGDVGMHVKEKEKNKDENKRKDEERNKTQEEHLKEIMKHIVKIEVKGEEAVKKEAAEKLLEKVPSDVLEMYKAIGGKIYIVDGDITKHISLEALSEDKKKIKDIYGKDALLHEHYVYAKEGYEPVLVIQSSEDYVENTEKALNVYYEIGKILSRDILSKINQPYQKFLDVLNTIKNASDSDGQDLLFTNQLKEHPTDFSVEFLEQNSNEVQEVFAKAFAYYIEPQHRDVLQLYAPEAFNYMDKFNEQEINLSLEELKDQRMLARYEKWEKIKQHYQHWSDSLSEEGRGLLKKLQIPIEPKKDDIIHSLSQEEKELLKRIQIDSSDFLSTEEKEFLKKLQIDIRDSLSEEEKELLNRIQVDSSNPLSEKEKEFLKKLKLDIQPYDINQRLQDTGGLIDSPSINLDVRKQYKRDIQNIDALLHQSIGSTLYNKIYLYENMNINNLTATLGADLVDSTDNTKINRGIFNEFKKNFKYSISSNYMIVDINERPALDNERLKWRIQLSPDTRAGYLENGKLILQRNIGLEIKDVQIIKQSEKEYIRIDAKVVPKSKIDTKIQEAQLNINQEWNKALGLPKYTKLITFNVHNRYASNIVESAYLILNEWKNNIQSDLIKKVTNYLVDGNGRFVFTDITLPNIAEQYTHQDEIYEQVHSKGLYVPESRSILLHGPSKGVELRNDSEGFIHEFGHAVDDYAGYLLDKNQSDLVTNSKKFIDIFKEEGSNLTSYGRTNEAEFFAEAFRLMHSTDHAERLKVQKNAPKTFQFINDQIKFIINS
Bead autofluor: counter-screen for toxin protease inhibitors: compound fluorescence. compound autofluorescence counterscreen, microsphere flow cytometry; hits give high values. fluorescence intensity (test concentration not listed). 360,000 compounds, 3.1% hits; in the data active = fluorescence intensity above about 16000; inconclusive = no clear call, values can overlap the other calls
PriA SSB inh: inhibitors of Klebsiella pneumoniae PriA binding to SSB C-terminal tail, primary screen, biochemical, AlphaScreen; AlphaScreen SSBct-PriA binding, biotinylated peptide; 430,000 compounds, 0.6% hits; AID 1272365, 2023; inhibition, % at 33 µM; in the data active = inhibition mostly above about 37%, no sharp cut-off; inactive = mostly below about 20%;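 also: plate controls were negative control peptide for no effect and reference peptide for full effect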
The depositor's hits bear a star; ? = inconclusive; / = not tested or not shown; ! = not active in a repeat. This is a sample that favours compounds with a hit; in the whole collection about 3.1% have one here. Rule as the data show it, unless noted: active = inhibition above about 30%; inconclusive = no clear call, values can overlap the other calls; inactive = below that.

SMILES | BoNT-A LC inh2 | BoNT F protease | Anthrax LF inh2 | Bead autofluor | PriA SSB inh
CCOc1ccccc1N1CCN(Cc2cccc(OC)c2O)CC1 | ? | -11 | -3 | 17870* | -2
CCOC(=O)N1CCc2nc(NC(=O)c3cc(Cl)sc3Cl)sc2C1 | / | / | / | / | -13
CCN(CC)CCNC(=O)C(=O)Nc1ccccc1C#N | / | / | / | / | -15
Cc1occc1C(=O)NCc1cccs1 | 0 | 0 | 0 | 2482 | -3
COc1cc(CN2C(=O)C(NC(=O)c3ccco3)(C(F)(F)F)C3=C2CC(C)(C)CC3=O)cc(OC)c1 (stereo not drawn) | -2 | -13 | -5 | 6470 | -5
Nc1cc(=O)[nH]c(SCC(=O)Nc2cccc(Cl)c2)n1 | -2 | -3 | -1 | 17592* | -6
Clc1ccccc1-c1nn2c(-c3ccccn3)nnc2s1 | 0 | 0 | -2 | 22234* | -15
COc1ccc(S(=O)(=O)Nc2ccc3c(c2)N(C(=O)c2ccco2)CC3)cc1 | / | / | / | / | -5
CC(C)(C)OC(=O)NN=Cc1c[nH]c2ccccc12 | / | / | / | / | 4
CN(C)c1ccc(/C=N/NC(=O)C(O)(c2ccccc2)c2ccccc2)o1 | ? | -1 | -2 | 16827* | /
COc1ccc(-n2ccnc2SCC(=O)Nc2cccc3ccccc23)cc1 | / | / | / | / | 58*
CCCN(CCC)CCNC(=O)C1CCN(Cc2nc(-c3ccc(Cl)cc3)oc2C)CC1 | 1 | 2 | 1 | 15924 | 0
Cc1ccc(S(=O)(=O)NC(CC(=O)O)c2ccco2)cc1 (stereo not drawn) | ? | -2 | -5 | 16531* | -6
Cc1cccc(OC2CCN(C(=O)c3c[nH]c4ccccc34)CC2)n1 | / | / | / | / | -12
CCCNC(=O)c1ccccc1NC(=O)c1ccccc1N(C)S(C)(=O)=O | 0 | ? | -1 | 4231 | -17
CN(c1ccccc1C(=O)Nc1ccc(S(=O)(=O)N2CCCCC2)cc1)S(C)(=O)=O | -2 | -7 | 1 | 20379* | 4
CCOc1cc(C=O)ccc1OCCCN1C(=O)NC(C)(C)C1=O | 2 | 4 | 5 | 22259* | -26
O=C(Oc1ccc(CSc2nc3ccccc3o2)cc1)c1ccccc1 | / | / | / | / | -7
CCC(=O)c1ccc2c(c1)OCCO2 | -3 | ? | -5 | 4283 | -12
Cc1c[nH]c2cccc(OCC(CNC(C)(C)C)OC(=O)c3ccccc3)c12 (stereo not drawn) | 1 | -58 | -12 | 3851 | 49*
COc1ccccc1N1CCN(C(=O)Oc2ccccc2)CC1 | -1 | -6 | -4 | 5329 | 0
COc1cc2ccccc2cc1C(=O)N(CCN(C)C)c1nc2ccc(Br)cc2s1 | 0 | -4 | -4 | 4457 | 49*
CC(=O)N1CCc2ccc(NC(=O)c3cccc(F)c3)cc2C1 | / | / | / | / | 5
CCOc1ccc(CC2NCCc3cc(OCC)c(OCC)cc32)cc1OCC (stereo not drawn) | 0 | 0 | 0 | 4745 | 13
Oc1ccc(Cl)c2cccnc12 | -1 | -7 | -6 | 2917 | -4
SMILES | BoNT-A LC inh2 | BoNT F protease | Anthrax LF inh2 | Bead autofluor | PriA SSB inh
Cc1cccc2sc(N(CCCn3ccnc3)C(=O)c3ccc(Cl)s3)nc12 | / | / | / | / | 21
CC(=O)c1cccc(NC(=O)Cn2c(C)nc3c(sc4ccccc43)c2=O)c1 | / | / | / | / | -12
COC(=O)CCCN(C)S(=O)(=O)c1ccc2c(c1)C(=O)c1ccccc1C2=O | / | / | / | / | 31
CCOCc1nnc(NC(=O)COC)s1 | -2 | -4 | -1 | 23993* | -4
O=C(CCn1nnc2ccccc21)Nc1nnc(-c2ccccc2F)s1 | 2 | 4 | 2 | 22751* | -21
CCOC(=O)NN=C(C)c1ccc(Oc2ncccn2)cc1 | / | / | / | / | -2
COc1ccc(-n2cnc3cc(NCc4cccs4)ccc32)cc1 | 1 | -15 | -5 | 3601 | 32
CCn1c(=NC(=O)c2cc(C)no2)sc2cc(OC)c(OC)cc21 | / | / | / | / | -15
O=C(CSc1nccn1-c1cccc(C(=O)NCc2ccco2)c1)Nc1ccc(Cl)cc1F | / | / | / | / | 37*
Clc1ccccc1-c1nn2c(-c3ccncc3)nnc2s1 | 0 | 9 | 0 | 7473 | 9
Brc1ccc2c(c1)C(c1cccnc1)=NNC(c1cccs1)=N2 | 0 | 2 | 1 | 2476 | 53*
CCCNc1nc(Nc2ccc(C)cc2)nc(N2CCCC2)n1 | 0 | 1 | 0 | 16266* | -14
Cc1ccc(OCCCC(=O)NCc2ccco2)cc1 | 6 | 8 | -2 | 20751* | -4
COCCNC(=O)CCCCCn1c(=S)[nH]c2ccccc2c1=O | ? | 1 | 2 | 22614* | -3
O=C(CN1C(=O)C2(OCCCO2)c2ccccc21)NCc1ccccc1 | -3 | -4 | -4 | 17108* | -1
Cn1c2ccc(F)cc2c2ncn(Cc3ccco3)c(=O)c21 | -2 | -7 | -2 | 23973* | -1
Cc1nc(Nc2ccc3c(c2)OCO3)c2oc3ccccc3c2n1 | ? | -5 | -4 | 24138* | -5
CC(=O)c1c(C)cc(C)c(CSc2nnc(-c3ccco3)o2)c1C | 2 | 2 | -4 | 19958* | -8
CC1Oc2ccccc2N(CC(=O)NCC2CCCO2)C1=O (stereo not drawn) | 0 | 2 | 0 | 23344* | -16
Cc1cc2cc(CNC(=S)NC3CCCCC3)ccc2[nH]1 | 14 | -75 | -42 | 3319 | 12
COc1cccc2c1OC[C@@H](CO)[C@H]2N(C)C(=O)Nc1ccc(Cl)cc1Cl | -7 | -10 | -1 | 17819* | -6
CCN(C(=O)CCc1sc(C)nc1-c1cccs1)C1CCS(=O)(=O)C1 (stereo not drawn) | / | / | / | / | -14
O=C(NCCOC(=O)c1ccccc1C(=O)OCCNC(=O)c1cccnc1)c1cccnc1 | 6 | 11 | -12 | 19258* | -10
Cc1cc(OC(=O)c2c(Cl)cc(Cl)cc2Cl)nc(C)n1 | -1 | 0 | -5 | 16417* | -11
CC(=O)Nc1ccc(-c2nnc(SCC(=O)n3c4c(c5ccccc53)CCCC4)n2C)cc1 | -1 | 4 | -1 | 9744 | -2
SMILES | BoNT-A LC inh2 | BoNT F protease | Anthrax LF inh2 | Bead autofluor | PriA SSB inh
COc1cccc(-c2noc(CSc3nc4ccccc4c(=O)n3-c3ccc(F)cc3)n2)c1OC | / | / | / | / | 5
CCN1CCN(S(=O)(=O)c2cccc([N+](=O)[O-])c2)CC1 | 0 | 0 | 0 | 3152 | -6
Cc1cccc(N2CCN(C(=O)C3CCCCC3)CC2)c1C | 0 | 0 | 1 | 10532 | -4
Cc1ccccc1-c1nc2c3ccccc3nc(=S)n2[nH]1 | -3 | -21 | -14 | 3658 | -6
Cc1ccc2c(c1)N(C(C)C(=O)NCCc1ccccc1)C(=O)CO2 (stereo not drawn) | ? | -3 | -1 | 20536* | -10
Cn1c(=O)oc2cc(S(=O)(=O)NCCC(=O)N3CC=C(c4ccccc4)CC3)ccc21 | 0 | -3 | -2 | 23639* | -10
O=C(Nc1cccc(C(F)(F)F)c1)N1CCC(c2nc(-c3ccc(F)cc3)no2)CC1 | 2 | -3 | -3 | 20249* | -7
CN(C)c1ccc(C=NNC(=O)C2CC2c2ccccc2)cc1 (stereo not drawn) | / | / | / | / | 44*
CCS(=O)(=O)C(=C(Nc1ccc(OC)cc1)Nc1ccc(OC)cc1)S(=O)(=O)CC | -2 | -8 | -7 | 22992* | 3
